This note sets out measurements from PubChem BioAssay (NCATS).

The test system of one test is MCC-26. The experiment in a line: qHTS assay to identify novel small-molecules to repurpose for Merkel cell carcinoma treatment (AID 1296009). Further: nearly all actives have a fitted effect of over 60% in size. The note with it: MCC and control cell lines, CellTiter-Glo viability, 72 h; series mostly up to 46 µM. Put shortly: (§1)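 CellTiter-Glo luminescence after 72 hr compound exposure at 37 degree celsius gave cell viability. Libraries NPC and MIPE were run as 8- and 11-point dose responses; RLUs normalized to DMSO (negative) and no-cell (cytotoxicity) controls.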
On the technique in general: In qHTS, concentration-response curves come from the screen itself.

The subject of the next test is MKL-1. Described as above. The settings on record: MCC and control cell lines, CellTiter-Glo viability, 72 h; series mostly up to 46 µM. Put shortly:
as §1

A further test concerns MKL-2. The description is as above. The note with it: MCC and control cell lines, CellTiter-Glo viability, 72 h; series mostly up to 46 µM. Put shortly:
as §1

The subject of another test is UISO. The description is as above. The settings on record: MCC and control cell lines, CellTiter-Glo viability, 72 h; series mostly up to 46 µM. The procedure, abridged: as §1
For orientation: Cellular ATP, detected with luciferase, serves as a proxy for viable cell number.

The test system of a further test is WaGa. The description is as above. The note with it: MCC and control cell lines, CellTiter-Glo viability, 72 h; series mostly up to 46 µM. Put shortly: as §1
The next test concerns C33A. Kind of test: Primary qHTS to identify gynecologic anti-cancer compounds using libraries of approved drugs and bioactive compounds (AID 1345084). Further: nearly all actives have a fitted effect of over 55% in size. The note with it: Gynecologic cancer cell panel viability, ATPlite luminescence, 48 h; series mostly up to 57.5 µM. The procedure, abridged: (§2)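 In this quantitative HTS, cell killing is estimated from loss of ATP-dependent luciferase light. Cells see five compound concentrations over a 48 h exposure.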

The next test deals with CASKI. The test is described as above. The settings on record: Gynecologic cancer cell panel viability, ATPlite luminescence, 48 h; series mostly up to 57.5 µM. Put shortly:
as §2

Another test relates to HeLa. The test is described as above. The note with it: Gynecologic cancer cell panel viability, ATPlite luminescence, 48 h; series mostly up to 57.5 µM. The procedure, abridged:
as §2

Another test concerns Hek293T. The test is described as above. The note with it: Gynecologic cancer cell panel viability, ATPlite luminescence, 48 h, control line for the selectivity index; series mostly up to 57.5 µM. Put shortly: as §2
The subject of another test is JEG-3. Described as above. The settings on record: Gynecologic cancer cell panel viability, ATPlite luminescence, 48 h; series mostly up to 57.5 µM. Put shortly: as §2
For another test, the system named is OV90. The description is as above. The settings on record: Gynecologic cancer cell panel viability, ATPlite luminescence, 48 h; series mostly up to 57.5 µM. The procedure, abridged: as §2
The subject of another test is PA-1. The description is as above. The settings on record: Gynecologic cancer cell panel viability, ATPlite luminescence, 48 h; series mostly up to 57.5 µM. The procedure, abridged:
as §2

The test system of the next test is SKOV3. The test is described as above. The note with it: Gynecologic cancer cell panel viability, ATPlite luminescence, 48 h; series mostly up to 57.5 µM. The procedure, abridged: as §2
In the next test the test system is CAOV3. The description is as above. The settings on record: Gynecologic cancer cell panel viability, ATPlite luminescence, 48 h; series mostly up to 57.5 µM. Put shortly:
as §2

In another test the test system is Es-2. The description is as above. The note with it: Gynecologic cancer cell panel viability, ATPlite luminescence, 48 h; series mostly up to 57.5 µM. The procedure, abridged: as §2
The next test relates to Tov-21-G. The description is as above. The note with it: Gynecologic cancer cell panel viability, ATPlite luminescence, 48 h; series mostly up to 57.5 µM. Put shortly:
as §2

In another test the test system is Tov112D. The description is as above. The note with it: Gynecologic cancer cell panel viability, ATPlite luminescence, 48 h; series mostly up to 57.5 µM. Put shortly: as §2
A short description of test [1]: Drug repurposing screens with cells derived from glioblastoma tumor samples (AID 1345199). Further: nearly all actives have a fitted effect of over 40% in size. The note with it: GBM patient neurospheres viability, ATP luminescence, 48 h. The procedure, abridged:
(§3)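 Primary testing used CD133+ neurospheres from four GBM patients, seven concentrations, 48 h exposure and ATP-based viability; confirmation added three slower-growing patient lines.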

For a further test, the system named is astro. Described as above. The note with it: viability, ATP luminescence, 48 h; series mostly up to 45.9 µM. The procedure, abridged: as §3
Where [2] appears, read: at 46.1 µM (top of the series), tumour line C.

Results filed as inconclusive are left out. Where a structure was tested more than once in an assay, its records may differ in their call. Active and inactive are the calls of the source. The call rests on the fitted dose curve; in most records, active means well fitted curve in the direction sought with a large enough effect; inconclusive means small, poorly fitted or top-dose-only effect, or another doubt; inactive means no such curve, though single readings can be large; an effect the other way counts as inactive or inconclusive.
On the % scale 0 is the no-effect control and ±100 the full control effect; potency means the concentration at half of the fitted maximal effect.

Take `COc1cc(F)c(F)c(Nc2ccc(I)cc2F)c1NS(=O)(=O)C1(C[C@H](O)CO)CC1`: the Potency entry in the test with MCC-26, in the test on MKL-1, with MKL-2, with UISO, with WaGa and with C33A was “inactive” each time. Further, the Potency result in the test on CASKI, in the test with HeLa, in the test on Hek293T, in the test on JEG-3, in the test on PA-1 and with SKOV3 was “inactive” throughout. Also, in the test with OV90, the Potency is 2.51 µM (active).

As to `CC1(C)CNc2cc(NC(=O)c3cccnc3NCc3ccncc3)ccc21`, the Potency result in the test on MCC-26, with MKL-1, with MKL-2, in the test on C33A, in the test with CAOV3 and in the test with CASKI was “inactive” throughout. For the same molecule, the Potency result in the test with Es-2, with HeLa, with Hek293T, in the test with JEG-3, in the test with PA-1 and in the test on SKOV3 was “inactive” in each case. The Potency entry in the test on Tov-21-G and in the test with Tov112D was “inactive” in each case.

Consider `CCCS(=O)(=O)Nc1ccc(F)c(C(=O)c2c[nH]c3ncc(Cl)cc23)c1F`, for which the Potency entry in the test with MCC-26, in the test with MKL-1, with MKL-2, in the test with WaGa, with C33A and in the test with CAOV3 was “inactive” in each case. Further, the Potency result with CASKI, in the test with HeLa, in the test on Hek293T, in the test with JEG-3, in the test on OV90 and in the test on Tov112D was “inactive” each time.

Turning to `Cc1ccc(NC(=O)c2cccc(C(C)(C)C#N)c2)cc1Nc1ccc2ncn(C)c(=O)c2c1`, the Potency result with MCC-26, with MKL-1, in the test on MKL-2 and with WaGa was “inactive” each time.

With `CCCC(CCC)C(=O)O`, the Potency result in the test on MCC-26, in the test with MKL-1, in the test on MKL-2, in the test on UISO, in the test with WaGa and with C33A was “inactive” in each case. For the same molecule, the Potency result in the test on CAOV3, in the test on CASKI, in the test with Es-2, with HeLa, with Hek293T and in the test with JEG-3 was “inactive” each time. Besides, the Potency result in the test with OV90, in the test on PA-1, with Tov-21-G, with Tov112D and in the test with astro was “inactive” each time. Moreover, the activity, negative = cell killing was -7.18% (inactive) in test [1] (at 45.9 µM (top of the series), tumour line B); -10.3% (inactive) in [1] (at 45.9 µM (top of the series), tumour line D); -15.5% (inactive) in test [1] (at 46 µM (top of the series), tumour line A); 0.524% (inactive) in test [1] (setting [2]).

On to `Cc1csc(NC(=O)c2sc3nc4c(c(C(F)(F)F)c3c2N)CCC4)n1`, for which the Potency entry in the test on MCC-26, in the test on MKL-1, in the test on MKL-2, with UISO and with WaGa was “inactive” each time. The Potency is 1.12 µM (active) with CAOV3; 2.51 µM (active) in the test with Es-2; 2.82 µM (active) with HeLa; 3.55 µM (active) with Hek293T; 12.6 µM (active) in the test with OV90; 3.55 µM (active) with Tov-21-G. Besides, the Potency in the test with Tov112D is 11.2 µM (active).

In the case of `CN1CCN(CCCN2c3ccccc3Sc3ccc(C(F)(F)F)cc32)CC1`, the Potency result in the test with MCC-26, in the test with MKL-1, in the test with UISO, in the test with WaGa, in the test on C33A and with HeLa was “inactive” throughout. Further, the Potency entry with JEG-3 and in the test with Tov-21-G was “inactive” throughout. For the same molecule, the Potency in the test on MKL-2 is 10.6 µM (active) and inactive; with OV90 it was 11.2 µM (active); in the test on SKOV3, 14.1 µM (active); in test [1] (tumour line A), 2.51 µM (active); in test [1] (tumour line B), 15.8 µM (active); in test [1] (tumour line D) it was 6.31 µM (active). The Potency in the test on astro was 25.1 µM (active). In test [1] (setting [2]), the activity, negative = cell killing is -24.2% (inactive).

In the case of `CCCS(=O)(=O)Nc1ccc(F)c(C(=O)c2c[nH]c3ncc(-c4ccc(Cl)cc4)cc23)c1F`, the Potency result in the test on MCC-26, in the test with MKL-1, in the test on MKL-2, in the test on UISO, in the test on WaGa and with C33A was “inactive” throughout. For the same molecule, the Potency entry in the test with CAOV3, in the test with CASKI, in the test with HeLa, in the test on Hek293T, in the test on JEG-3 and with OV90 was “inactive” in each case. Besides, the Potency entry in the test with SKOV3 and in the test with Tov112D was “inactive” in each case. Moreover, the Potency in the test with PA-1 was 10 µM (active).
